# Source: the supplement of paper PMC10849652
# Of roughly 8,800 targets only a part is listed; those with a hit were picked by preference. About 0.5% of all pairs of compound and target were hits. Values without a mark were called inactive.
# Experiments:
# Experiment in all cases: log2 fold change, soluble protein after heating vs DMSO (PISA); higher = thermal stabilisation; K562 lysate, 10 uM; active = over 0.2 and 3.5 SD of the protein, either way, in both replicates (recomputed)
# [1] = compound: CS(=O)(=O)CCNCc1ccc(-c2ccc3ncnc(Nc4ccc(OCc5cccc(F)c5)c(Cl)c4)c3c2)o1 [lapatinib]
# Summary of the method: (§1)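 Log-two fold change in thermal stability relative to solvent controls is reported from duplicates. For each sample, crude K562 extract from dounce-homogenised pellets in PBS pH 7.4 with 1 mM MgCl2, at 1 mg/mL protein, was treated with 10 μM compound for 30 min. Aliquots heated for 3 min across 48°C-58°C were pooled, brought to 0.5% NP-40 at 4°C and cleared at 21,000xg for 90 min. The supernatant was quantified by TMTpro 16plex LC-MS/MS with channel sums equalised.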
# [2] = compound: CS(=O)(=O)N1CCN(Cc2cc3nc(-c4cccc5[nH]ncc45)nc(N4CCOCC4)c3s2)CC1 [pictilisib]
# Summary of the method: as §1
# [3] = compound: C[C@@H](Oc1cc(-c2cnn(C3CCNCC3)c2)cnc1N)c1c(Cl)ccc(F)c1Cl [crizotinib]
# Summary of the method: as §1
# [4] = compound: C[C@H](C1=CC=C(C=C1)C(=O)NC2=C3C=CNC3=NC=C2)N
# Summary of the method: as §1
# [5] = compound: C[C@H](Nc1ncnc2nc[nH]c12)c1cc2cccc(Cl)c2c(=O)n1-c1ccccc1 [duvelisib]
# Summary of the method: as §1
# [6] = compound: Cc1cc(Nc2cc(CN3CCOCC3)c3nc(C)c(Cc4ccc(Cl)cc4F)n3n2)n[nH]1 [gandotinib]
# Summary of the method: as §1
# [7] = compound: Cc1cc(Nc2cc(N3CCN(C)CC3)nc(Sc3ccc(NC(=O)C4CC4)cc3)n2)n[nH]1 [tozasertib]
# Summary of the method: as §1
# [8] = compound: Cc1ccc(-n2nc(C(C)(C)C)cc2NC(=O)Nc2ccc(OCCN3CCOCC3)c3ccccc23)cc1 [doramapimod]
# Summary of the method: as §1
# [9] = compound: Cc1ccc(NC(=O)c2ccc(CN3CC[C@H](N(C)C)C3)c(C(F)(F)F)c2)cc1Nc1nccc(-c2cncnc2)n1 [bafetinib]
# Summary of the method: as §1
# [10] = compound: Cc1cccc(CC(=O)N2CCc3c2ccc(-c2cn(C)c4ncnc(N)c24)c3F)n1
# Summary of the method: as §1
# [11] = compound: Cc1cn(-c2cc(NC(=O)c3ccc(C)c(Nc4nccc(-c5cccnc5)n4)c3)cc(C(F)(F)F)c2)cn1 [nilotinib]
# Summary of the method: as §1
# [12] = compound: Cc1nc(Nc2n[nH]c3c2CN(C(=O)N[C@H](CN(C)C)c2ccccc2)C3(C)C)c2sccc2n1
# Summary of the method: as §1
# [13] = compound: Cc1nc(Nc2ncc(C(=O)Nc3c(C)cccc3Cl)s2)cc(N2CCN(CCO)CC2)n1 [dasatinib]
# Summary of the method: as §1
# [14] = compound: Cc1ncc(-c2ccnc(Nc3ccc(S(C)(=O)=O)cc3)n2)n1C(C)C
# Summary of the method: as §1
# [15] = compound: Cn1cc(-c2ccc3c(c2)CCN3C(=O)Cc2cccc(C(F)(F)F)c2)c2c(N)ncnc21
# Summary of the method: as §1
# [16] = compound: Cn1cc(CNCC2CCN(c3ncc(C(=O)NO)cn3)CC2)c2ccccc21 [quisinostat]
# Summary of the method: as §1
# [17] = compound: Cn1cncc1[C@@](N)(c1ccc(Cl)cc1)c1ccc2c(c1)c(-c1cccc(Cl)c1)cc(=O)n2C [tipifarnib]
# Summary of the method: as §1
# [18] = compound: NC(=O)Nc1cc(-c2cccc(F)c2)sc1C(=O)N[C@H]1CCCNC1
# Summary of the method: as §1
# [19] = compound: NC(=O)c1cnc(N[C@@H]2CCCC[C@@H]2N)nc1Nc1cccc(-n2nccn2)c1
# Summary of the method: as §1
# [20] = compound: NC1(c2ccc(-c3nc4ccn5c(=O)[nH]nc5c4cc3-c3ccccc3)cc2)CCC1
# Summary of the method: as §1
# UniProt Q96N67, sequence (Q96N67 whole entry, looked up): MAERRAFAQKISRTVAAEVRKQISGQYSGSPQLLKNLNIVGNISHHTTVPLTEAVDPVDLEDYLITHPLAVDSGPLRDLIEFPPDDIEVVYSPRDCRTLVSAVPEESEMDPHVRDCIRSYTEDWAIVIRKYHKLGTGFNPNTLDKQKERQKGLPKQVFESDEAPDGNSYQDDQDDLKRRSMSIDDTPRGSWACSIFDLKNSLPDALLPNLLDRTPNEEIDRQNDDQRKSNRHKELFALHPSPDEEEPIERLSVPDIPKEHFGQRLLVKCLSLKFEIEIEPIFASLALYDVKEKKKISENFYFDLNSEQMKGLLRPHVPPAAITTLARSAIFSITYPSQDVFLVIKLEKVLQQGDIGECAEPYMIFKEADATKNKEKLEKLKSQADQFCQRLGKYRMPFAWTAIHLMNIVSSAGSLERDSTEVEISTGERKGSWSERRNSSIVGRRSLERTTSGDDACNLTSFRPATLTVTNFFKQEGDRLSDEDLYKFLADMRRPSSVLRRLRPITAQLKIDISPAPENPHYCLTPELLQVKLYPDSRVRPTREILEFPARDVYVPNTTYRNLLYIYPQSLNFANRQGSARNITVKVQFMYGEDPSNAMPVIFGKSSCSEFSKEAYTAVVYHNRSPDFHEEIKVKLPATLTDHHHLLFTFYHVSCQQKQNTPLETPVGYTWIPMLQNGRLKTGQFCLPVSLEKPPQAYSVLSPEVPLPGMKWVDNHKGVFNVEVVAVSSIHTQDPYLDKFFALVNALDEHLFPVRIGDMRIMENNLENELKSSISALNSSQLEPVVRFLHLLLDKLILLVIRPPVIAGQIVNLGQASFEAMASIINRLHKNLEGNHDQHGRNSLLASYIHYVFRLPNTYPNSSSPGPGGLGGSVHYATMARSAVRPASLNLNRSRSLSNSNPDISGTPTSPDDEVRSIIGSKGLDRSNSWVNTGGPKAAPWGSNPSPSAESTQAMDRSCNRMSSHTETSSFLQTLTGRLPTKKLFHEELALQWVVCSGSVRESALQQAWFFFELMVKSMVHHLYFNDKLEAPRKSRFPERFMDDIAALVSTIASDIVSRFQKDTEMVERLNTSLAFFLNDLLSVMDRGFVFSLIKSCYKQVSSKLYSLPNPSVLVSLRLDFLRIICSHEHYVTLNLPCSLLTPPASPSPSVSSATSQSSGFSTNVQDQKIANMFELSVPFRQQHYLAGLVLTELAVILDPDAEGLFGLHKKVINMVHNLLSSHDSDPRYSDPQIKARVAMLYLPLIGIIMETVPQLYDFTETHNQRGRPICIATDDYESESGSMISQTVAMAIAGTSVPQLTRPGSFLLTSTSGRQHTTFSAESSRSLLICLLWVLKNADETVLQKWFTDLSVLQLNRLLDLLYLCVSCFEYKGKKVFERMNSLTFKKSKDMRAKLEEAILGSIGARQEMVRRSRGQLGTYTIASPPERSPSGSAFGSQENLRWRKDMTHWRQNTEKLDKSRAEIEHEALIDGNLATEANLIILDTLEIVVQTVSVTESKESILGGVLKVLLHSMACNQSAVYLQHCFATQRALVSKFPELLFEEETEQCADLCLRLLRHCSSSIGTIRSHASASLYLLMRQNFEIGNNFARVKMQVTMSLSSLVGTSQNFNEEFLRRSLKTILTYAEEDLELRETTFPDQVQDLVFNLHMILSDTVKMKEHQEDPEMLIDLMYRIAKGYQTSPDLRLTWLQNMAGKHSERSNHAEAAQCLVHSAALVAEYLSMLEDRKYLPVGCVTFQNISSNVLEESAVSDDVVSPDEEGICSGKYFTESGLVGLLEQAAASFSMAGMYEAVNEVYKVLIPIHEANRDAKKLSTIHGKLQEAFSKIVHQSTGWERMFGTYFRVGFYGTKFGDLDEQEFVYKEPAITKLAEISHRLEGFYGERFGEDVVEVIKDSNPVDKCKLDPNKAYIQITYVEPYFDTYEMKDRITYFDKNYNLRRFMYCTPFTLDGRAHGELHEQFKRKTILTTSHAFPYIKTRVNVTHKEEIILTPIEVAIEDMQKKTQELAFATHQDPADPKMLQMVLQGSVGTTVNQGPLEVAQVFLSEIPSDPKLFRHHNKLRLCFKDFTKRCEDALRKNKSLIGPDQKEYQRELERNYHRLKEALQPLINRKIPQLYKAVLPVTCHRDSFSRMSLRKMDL
# UniProt O60610, sequence (O60610 whole entry, looked up): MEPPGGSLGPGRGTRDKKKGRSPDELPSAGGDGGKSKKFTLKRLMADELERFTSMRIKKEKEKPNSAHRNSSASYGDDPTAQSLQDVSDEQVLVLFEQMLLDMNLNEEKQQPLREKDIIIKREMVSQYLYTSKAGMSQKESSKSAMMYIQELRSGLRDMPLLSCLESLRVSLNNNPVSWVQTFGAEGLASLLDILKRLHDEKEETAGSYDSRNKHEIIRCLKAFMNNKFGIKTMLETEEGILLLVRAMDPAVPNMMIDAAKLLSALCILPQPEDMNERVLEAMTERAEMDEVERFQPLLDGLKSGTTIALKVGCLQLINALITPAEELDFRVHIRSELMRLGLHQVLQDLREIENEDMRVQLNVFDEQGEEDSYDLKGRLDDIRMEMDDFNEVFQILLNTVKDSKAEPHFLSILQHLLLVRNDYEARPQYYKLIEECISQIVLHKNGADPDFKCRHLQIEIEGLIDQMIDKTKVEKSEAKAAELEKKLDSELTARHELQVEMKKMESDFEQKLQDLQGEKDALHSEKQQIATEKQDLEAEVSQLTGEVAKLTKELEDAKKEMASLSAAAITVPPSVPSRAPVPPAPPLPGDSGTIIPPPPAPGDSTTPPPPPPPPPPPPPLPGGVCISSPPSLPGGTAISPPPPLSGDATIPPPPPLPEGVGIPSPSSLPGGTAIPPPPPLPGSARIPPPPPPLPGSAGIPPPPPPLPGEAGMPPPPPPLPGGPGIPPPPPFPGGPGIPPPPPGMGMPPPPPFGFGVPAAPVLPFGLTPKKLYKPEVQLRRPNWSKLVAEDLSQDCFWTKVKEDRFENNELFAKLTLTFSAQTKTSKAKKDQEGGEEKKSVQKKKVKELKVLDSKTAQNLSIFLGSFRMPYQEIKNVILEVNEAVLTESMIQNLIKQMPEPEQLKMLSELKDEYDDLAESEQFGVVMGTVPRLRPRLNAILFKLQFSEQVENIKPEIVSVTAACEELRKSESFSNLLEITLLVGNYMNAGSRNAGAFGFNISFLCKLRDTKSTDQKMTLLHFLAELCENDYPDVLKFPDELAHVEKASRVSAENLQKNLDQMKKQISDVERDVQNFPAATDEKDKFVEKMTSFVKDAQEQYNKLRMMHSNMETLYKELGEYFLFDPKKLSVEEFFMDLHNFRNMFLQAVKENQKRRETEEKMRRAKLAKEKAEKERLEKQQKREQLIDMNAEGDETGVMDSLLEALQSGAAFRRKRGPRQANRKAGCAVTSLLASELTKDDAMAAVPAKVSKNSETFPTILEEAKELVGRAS
# UniProt P57737, sequence (P57737 whole entry, looked up): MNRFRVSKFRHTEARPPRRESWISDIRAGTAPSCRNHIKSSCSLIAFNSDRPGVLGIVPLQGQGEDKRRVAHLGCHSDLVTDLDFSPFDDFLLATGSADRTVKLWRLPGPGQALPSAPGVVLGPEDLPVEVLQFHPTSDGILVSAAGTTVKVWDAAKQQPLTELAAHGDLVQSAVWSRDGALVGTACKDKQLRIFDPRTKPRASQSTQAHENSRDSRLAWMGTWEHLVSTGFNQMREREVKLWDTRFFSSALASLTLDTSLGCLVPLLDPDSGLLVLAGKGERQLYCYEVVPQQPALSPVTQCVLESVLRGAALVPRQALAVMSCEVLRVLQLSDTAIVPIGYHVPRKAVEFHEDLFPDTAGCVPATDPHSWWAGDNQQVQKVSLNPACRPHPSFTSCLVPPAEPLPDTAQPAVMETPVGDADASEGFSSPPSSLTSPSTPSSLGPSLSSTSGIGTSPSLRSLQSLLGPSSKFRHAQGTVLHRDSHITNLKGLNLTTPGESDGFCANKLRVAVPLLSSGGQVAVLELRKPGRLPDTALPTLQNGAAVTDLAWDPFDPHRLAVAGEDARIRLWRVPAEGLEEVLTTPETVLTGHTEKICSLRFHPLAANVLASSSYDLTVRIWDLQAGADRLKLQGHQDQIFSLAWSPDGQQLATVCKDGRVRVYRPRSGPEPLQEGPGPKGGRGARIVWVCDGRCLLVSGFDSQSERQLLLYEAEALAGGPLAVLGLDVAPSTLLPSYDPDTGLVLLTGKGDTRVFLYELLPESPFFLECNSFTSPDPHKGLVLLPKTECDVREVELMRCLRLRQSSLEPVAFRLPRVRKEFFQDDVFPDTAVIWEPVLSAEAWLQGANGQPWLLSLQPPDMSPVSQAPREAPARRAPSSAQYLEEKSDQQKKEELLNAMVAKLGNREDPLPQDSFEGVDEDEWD
# UniProt P48729, sequence (P48729 whole entry, looked up): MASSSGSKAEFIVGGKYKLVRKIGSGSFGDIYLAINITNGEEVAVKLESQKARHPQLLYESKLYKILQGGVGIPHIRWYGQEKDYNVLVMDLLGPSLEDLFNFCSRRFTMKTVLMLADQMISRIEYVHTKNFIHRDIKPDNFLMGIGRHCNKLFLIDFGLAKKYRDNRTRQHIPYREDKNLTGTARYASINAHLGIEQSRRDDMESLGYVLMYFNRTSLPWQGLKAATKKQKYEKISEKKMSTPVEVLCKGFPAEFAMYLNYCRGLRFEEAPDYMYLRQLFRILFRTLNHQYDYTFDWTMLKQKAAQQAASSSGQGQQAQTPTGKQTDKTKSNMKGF
# UniProt Q99766, sequence (Q99766 whole entry, looked up): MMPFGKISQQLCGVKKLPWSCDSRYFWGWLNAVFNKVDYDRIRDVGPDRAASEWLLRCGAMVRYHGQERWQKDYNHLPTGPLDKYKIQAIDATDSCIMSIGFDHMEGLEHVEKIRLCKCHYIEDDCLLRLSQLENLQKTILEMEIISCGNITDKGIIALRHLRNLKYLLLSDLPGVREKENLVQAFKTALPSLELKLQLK
# UniProt P00374, sequence (P00374 whole entry, looked up): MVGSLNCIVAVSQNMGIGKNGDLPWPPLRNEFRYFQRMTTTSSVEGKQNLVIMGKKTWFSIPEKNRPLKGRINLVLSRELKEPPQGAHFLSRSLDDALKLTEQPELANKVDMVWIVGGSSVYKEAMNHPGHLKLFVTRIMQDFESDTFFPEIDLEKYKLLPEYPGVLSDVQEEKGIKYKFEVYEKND
Target,log2 fold change [1],log2 fold change [2],log2 fold change [3],log2 fold change [4],log2 fold change [5],log2 fold change [6],log2 fold change [7],log2 fold change [8],log2 fold change [9],log2 fold change [10],log2 fold change [11],log2 fold change [12],log2 fold change [13],log2 fold change [14],log2 fold change [15],log2 fold change [16],log2 fold change [17],log2 fold change [18],log2 fold change [19],log2 fold change [20]
COTL1 (UniProt Q14019),0.007,0.016,0.045,0.245,-0.009,-0.062,0.024,-0.044,0.102,-0.122,0.021,0.003,0.024,0.031,0.023,0.017,0.055,-0.075,-0.028,-0.011
CXorf38 (UniProt Q8TB03),-0.05,-0.017,-0.019,-0.039,0.013,0.037,0.037,0.013,-0.018,-0.033,0.029,0.013,-0.04,0.053,-0.034,0.004,0.002,0.006,0.049,0.009
DMAC2L (UniProt Q99766),-0.021,-0.036,0.012,-0.048,-0.037,0.047,0.087,0.002,0.009,0.1,-0.021,0.001,0.059,-0.04,-0.009,0.012,-0.017,-0.032,-0.006,0.111
CSNK1A1 (UniProt P48729),-0.099,0.084,-0.049,0.084,-0.034,-0.077,-0.068,0.027,0,-0.01,-0.04,0.045,0.088,0.123,-0.039,-0.04,-0.019,0.197,0.018,-0.07
DCUN1D4 isoform 3 (UniProt Q92564),0.072,0.046,-0.02,0.001,0.02,-0.104,-0.009,0.004,-0.003,-0.039,0.023,-0.007,-0.062,-0.009,-0.046,0.066,0.017,-0.019,-0.036,-0.043
DHFR (UniProt P00374),-0.012,-0.069,-0.054,0.04,-0.015,-0.099,0.022,0.011,-0.047,-0.077,0.023,-0.041,-0.091,0.019,0.073,-0.009,-0.012,0.039,-0.129,-0.04
DNAH10 (UniProt Q8IVF4),-0.075,0.066,-0.136,-0.553 (active),0.044,0.172,-0.024,0.076,-0.08,0.196,0.017,0.014,-0.026,-0.024,-0.026,-0.251,0.025,0.012,-0.017,-0.072
CPT1A (UniProt P50416),0.013,0.014,0.114,0.009,0.021,0.057,0.037,0.038,-0.056,-0.027,-0.012,0.049,0.015,-0.022,0.008,0.308 (active),0.056,-0.09,-0.028,-0.038
CSNK2B (UniProt P67870),-0.052,0.023,-0.073,0.027,-0.053,0.016,0.004,0.022,0.064,-0.05,0.086,-0.029,-0.014,0.034,-0.006,-0.005,-0.058,0.028,0.042,-0.049
CORO7 isoform 3 (UniProt P57737),0.009,-0.016,-0.063,0.06,0.004,-0.119,0.005,0.013,0.001,-0.067,-0.006,0.003,-0.032,0.01,0.019,-0.026,0.005,0.012,-0.016,-0.013
DIAPH1 (UniProt O60610),-0.007,0.014,0.004,0.06,-0.006,-0.063,0.004,-0.003,-0.001,-0.021,-0.003,-0.009,-0.019,-0.009,0.006,-0.006,-0.006,-0.006,0.002,0.008
DLGAP5 (UniProt Q15398),0.02,0,-0.016,-0.029,-0.005,0.049,-0.014,0.001,-0.008,0.04,-0.013,0.029,-0.036,0,0.001,-0.033,0.001,0.011,0.006,0.007
DOCK7 (UniProt Q96N67),-0.003,-0.016,-0.022,-0.107,-0.004,-0.103,0.047,0.012,-0.032,0.102,0.005,-0.002,0.01,-0.03,0.029,-0.039,-0.01,0.048,0.036,-0.062
CSNK1D (UniProt P48730),-0.098,0.066,0.052,-0.153,0.007,0.059,0.008,-0.011,-0.01,-0.177,0.199,-0.384,0.028,-0.551 (active),-0.059,-0.049,-0.139,0.021,0.072,–
DCP1A (UniProt Q9NPI6),-0.015,-0.015,-0.042,-0.008,0.023,0.003,-0.03,-0.031,0.043,0.089,0.022,0.117,-0.052,-0.023,-0.001,-0.042,0.039,0.008,-0.041,-0.03
CINP isoform 3 (UniProt Q9BW66),-0.059,0.011,-0.028,-0.325 (active),0.062,0.018,0.056,0.036,-0.059,0.208,-0.13,0.065,-0.073,0.19,0.024,0.015,-0.009,0.034,0.03,–
